Among the test systems are DU-145 prostate; K-562 leukemia; MALME-3M melanoma; MDA-MB-231 breast; RXF 393 renal; SF-268 CNS; SF-295 CNS; SF-539 CNS; UACC-257 melanoma; M14 melanoma; HCT-15 colon; HT29 colon; SNB-75 CNS; SNB-19 CNS; U251 CNS; PC-3 prostate; SK-MEL-5 melanoma; UACC-62 melanoma; LOX IMVI melanoma; SK-MEL-28 melanoma.
Holding throughout (assay): NCI-60 one-dose screen, 48 h (100 = growth as untreated, 0 = no growth, -100 = all killed)
What all share (conditions): 10 µM unless noted

Structures are written as SMILES. This is part of a sample that, as a whole, favours compounds with a hit. Of some 83,000 tested, about 20% had one in any assay.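 Treatment: one concentration, 48 hours, 96-well format. Scoring: percent growth, with anything below 10 considered active.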 Values without a mark were called inactive. Active and inactive are the calls of the source.

As for `COc1ccc2cc(-c3nc(C)c(C(C)=O)c(-c4ccc(C)cc4)n3)ccc2c1`, the growth is 107% in the experiment with DU-145 prostate; 125% in the experiment on K-562 leukemia; 91.2% in the experiment on MALME-3M melanoma; 81% in the experiment with MDA-MB-231 breast; 81.6% in the experiment on RXF 393 renal; 101% in the experiment with SF-268 CNS. Further, the growth in the experiment on SF-295 CNS was 99.6%; in the experiment on SF-539 CNS it was 89.6%; in the experiment on UACC-257 melanoma it was 101%; in the experiment on M14 melanoma, 91.1%; in the experiment on HCT-15 colon, 88.2%; in the experiment with HT29 colon, 82.4%. For the same compound, the growth with SNB-75 CNS was 98.5%; in the experiment with SNB-19 CNS, 92.8%; in the experiment on U251 CNS, 94.5%; with PC-3 prostate, 85.9%; with SK-MEL-5 melanoma, 75.4%; with UACC-62 melanoma it was 71.7%. Besides, the growth with LOX IMVI melanoma and with SK-MEL-28 melanoma was 101% in each case.
With `COc1ccc(/C(=C\c2cc(OC)c(OC)c(OC)c2)C(=O)N2CCCNCC2)cc1`, the growth in the experiment with DU-145 prostate was 115%; in the experiment with K-562 leukemia, 108%; in the experiment with MALME-3M melanoma, 113%; in the experiment on MDA-MB-231 breast it was 94%; in the experiment with RXF 393 renal, 98.4%; in the experiment with SF-268 CNS, 106%. The growth in the experiment with SF-295 CNS is 101%; in the experiment on SF-539 CNS, 108%; in the experiment with UACC-257 melanoma, 102%; with M14 melanoma, 105%; in the experiment with HCT-15 colon it was 103%; with HT29 colon, 106%. For the same compound, the growth in the experiment on SNB-75 CNS is 88.7%; in the experiment with SNB-19 CNS, 100%; in the experiment with U251 CNS it was 109%; in the experiment on PC-3 prostate, 91.8%; in the experiment with SK-MEL-5 melanoma, 99.7%; in the experiment on UACC-62 melanoma, 105%. Also, the growth in the experiment with LOX IMVI melanoma was 103%; in the experiment with SK-MEL-28 melanoma it was 111%.
Turning to `Cc1ccc(S(=O)(=O)NC(CCC(=O)Nc2ccc(Cl)cc2)C(=O)Nc2ccc(Cl)cc2)cc1` (stereo not given), the growth with DU-145 prostate was 45.8%; with K-562 leukemia it was 2.8% (active); in the experiment on MALME-3M melanoma, 14.2%; with MDA-MB-231 breast, -5.94% (active); in the experiment on RXF 393 renal it was 22.9%; in the experiment with SF-268 CNS, 38.8%. Also, the growth in the experiment with SF-295 CNS was 10.5%; in the experiment with SF-539 CNS, -20.5% (active); in the experiment on UACC-257 melanoma, 45.6%; in the experiment with M14 melanoma, 32.2%; in the experiment on HCT-15 colon, 18.9%; in the experiment with HT29 colon, 14.2%. The growth is -17.2% (active) with SNB-75 CNS; 14.1% in the experiment on SNB-19 CNS; 12.5% in the experiment on U251 CNS; 17.8% in the experiment with PC-3 prostate; 21.2% in the experiment on SK-MEL-5 melanoma; 2.47% (active) with UACC-62 melanoma. The growth is 6.06% (active) with LOX IMVI melanoma and 64.3% in the experiment with SK-MEL-28 melanoma.
Take `CC(=O)Nc1nonc1-c1nc2ccccc2n1Cc1ccc(C(C)(C)C)cc1`: the growth with DU-145 prostate was 79.9%; in the experiment on K-562 leukemia, 30.2%; in the experiment with MALME-3M melanoma it was 90.5%; with MDA-MB-231 breast, 92.8%; in the experiment on RXF 393 renal it was 65.8%; with SF-268 CNS it was 67.2%. The growth in the experiment on SF-295 CNS was 79.6%; with SF-539 CNS it was 89%; with UACC-257 melanoma, 92%; with M14 melanoma it was 92%; with HCT-15 colon it was 90.4%; with HT29 colon, 74.1%. Besides, the growth is 50.2% with SNB-75 CNS; 80.1% in the experiment on SNB-19 CNS; 75.7% in the experiment with U251 CNS; 28.6% in the experiment with PC-3 prostate; 79.9% with SK-MEL-5 melanoma; 81.6% with UACC-62 melanoma. The growth in the experiment with LOX IMVI melanoma was 63%; with SK-MEL-28 melanoma it was 101%.
Regarding `ClCc1cccc(CSc2ncnc3c2ncn3Cc2cccc(CCl)c2)c1`, the growth with DU-145 prostate is 50.4%; with K-562 leukemia it was 14.2%; with MALME-3M melanoma it was 41.7%; in the experiment with MDA-MB-231 breast, 12%; in the experiment on RXF 393 renal, -20.2% (active); in the experiment with SF-268 CNS it was 17%. Moreover, the growth is 92% with SF-295 CNS; 58.2% with SF-539 CNS; 42.5% in the experiment with UACC-257 melanoma; -71.8% (active) in the experiment with M14 melanoma; 20.7% in the experiment with HCT-15 colon; 13.2% in the experiment with HT29 colon. The growth was -13.8% (active) with SNB-75 CNS; 45.6% in the experiment with SNB-19 CNS; -69.8% (active) with U251 CNS; 49.8% in the experiment on PC-3 prostate; 20.2% in the experiment on SK-MEL-5 melanoma; 6.23% (active) with UACC-62 melanoma. For the same compound, the growth in the experiment with LOX IMVI melanoma was -8.54% (active); in the experiment with SK-MEL-28 melanoma, 27.4%.
As for `Cc1nc2ccc(Nc3nc(NCCN4CCOCC4)nc(Nc4ccc(F)cc4)n3)cc2n1Cc1ccccc1`, the growth in the experiment on DU-145 prostate is 59.2%; in the experiment on K-562 leukemia, 3.04% (active); with MALME-3M melanoma, -41.7% (active); in the experiment on MDA-MB-231 breast it was 33.3%; in the experiment with RXF 393 renal it was 12%; with SF-268 CNS, 62.1%. For the same compound, the growth in the experiment with SF-295 CNS was -36.8% (active); with SF-539 CNS, 29.8%; in the experiment with UACC-257 melanoma, -65.3% (active); in the experiment with M14 melanoma, -38.8% (active); with HCT-15 colon, -0.585% (active); in the experiment on HT29 colon it was -33.6% (active). The growth is 50.6% with SNB-75 CNS; 78.7% in the experiment on SNB-19 CNS; 28.7% in the experiment on U251 CNS; 71.5% in the experiment on PC-3 prostate; 14.2% in the experiment with SK-MEL-5 melanoma; -24.8% (active) with UACC-62 melanoma. In addition, the growth was 5.7% (active) with LOX IMVI melanoma and -67.2% (active) in the experiment with SK-MEL-28 melanoma.
With `O=C(O)/C=C(\c1nc2ccc([N+](=O)[O-])cc2[nH]1)c1cc(Cl)ccc1O`, the growth with DU-145 prostate was 39.9%; with K-562 leukemia, 14.7%; in the experiment on MALME-3M melanoma, 6.7% (active); in the experiment on MDA-MB-231 breast it was 13.1%; with RXF 393 renal, 39.1%; in the experiment with SF-268 CNS, 32.2%. Also, the growth is 21.6% with SF-295 CNS; 26.3% with SF-539 CNS; 17.8% in the experiment with UACC-257 melanoma; 25.8% in the experiment on M14 melanoma; 21.1% in the experiment with HCT-15 colon; 36.2% with HT29 colon. Further, the growth in the experiment on SNB-75 CNS is 50.4%; with SNB-19 CNS it was 18.5%; in the experiment on U251 CNS, 16.9%; with PC-3 prostate, 14.1%; in the experiment on SK-MEL-5 melanoma, -28% (active); in the experiment on UACC-62 melanoma it was -3.61% (active). The growth in the experiment with LOX IMVI melanoma is 21%; in the experiment on SK-MEL-28 melanoma, 20.8%.
Regarding `COc1cccc(Cn2c(-c3nonc3NC(C)=O)nc3ccccc32)c1`, the growth in the experiment on DU-145 prostate was 13.8%; with K-562 leukemia, 13.9%; in the experiment with MALME-3M melanoma, 42.3%; in the experiment with MDA-MB-231 breast, 46.1%; in the experiment with RXF 393 renal, -17% (active); in the experiment with SF-268 CNS, 59.5%. In addition, the growth in the experiment on SF-295 CNS is 15%; in the experiment on SF-539 CNS, 36.7%; in the experiment with UACC-257 melanoma it was 52.7%; with M14 melanoma, 14.1%; in the experiment with HCT-15 colon, 34.9%; in the experiment with HT29 colon, 21.5%. Besides, the growth was 10.1% with SNB-75 CNS; 71.3% in the experiment with SNB-19 CNS; 27.1% in the experiment on U251 CNS; 21.4% in the experiment with PC-3 prostate; 28.4% with SK-MEL-5 melanoma; 45.2% in the experiment on UACC-62 melanoma. Moreover, the growth was 50.2% in the experiment on LOX IMVI melanoma and 57.3% with SK-MEL-28 melanoma.
